A selection: hits, their analogues and other compounds. The true share with any hit is near 3.9%.
BoNT F protease: blocks Botulinum neurotoxin F light chain protease | Multiplex microsphere protease cleavage assay, flow cytometry | inhibition, % at 10 µM | 0.22% of 360,000 active; in the data active = inhibition above about 35%, passing the limit was not always enough; inconclusive = no clear call, values can overlap the other calls
BoNT A protease: inhibitors of Botulinum neurotoxin A light chain protease; multiplex microsphere protease substrate cleavage, flow cytometry; inhibition, % at 10 µM; 0.17% of 360,000 active
CCHF vOTU inh: CCHFV vOTU protease inhibition | inhibition, % at 11.5 µM | Pep-AMC fluorescence | 0.55% of 370,000 active; in the data active = inhibition above about 30%
Autofluor counter: compound fluorescence in toxin protease inhibitor counterscreen; AID 624483; 3.1% of 360,000 active; compound autofluorescence counterscreen, microsphere flow cytometry; active compounds read high; fluorescence intensity (concentration not given with the values); in the data active = fluorescence intensity above about 16000; inconclusive = no clear call, values can overlap the other calls
3CLpro inhibitor: SARS-CoV 3CLpro protease inhibition; AID 1706; 0.14% of 290,000 active; inhibition, % at 6 µM; recombinant SARS-CoV 3CLpro, quenched FRET peptide cleavage; P0C6X7; in the data active = inhibition above about 12%
Anthrax LF inh2: blocks Bacillus anthracis lethal factor protease; inhibition, % at 10 µM; P15917; 0.12% of 360,000 active; multiplex microsphere protease cleavage assay, LF
Target sequence (P15917 whole entry, looked up): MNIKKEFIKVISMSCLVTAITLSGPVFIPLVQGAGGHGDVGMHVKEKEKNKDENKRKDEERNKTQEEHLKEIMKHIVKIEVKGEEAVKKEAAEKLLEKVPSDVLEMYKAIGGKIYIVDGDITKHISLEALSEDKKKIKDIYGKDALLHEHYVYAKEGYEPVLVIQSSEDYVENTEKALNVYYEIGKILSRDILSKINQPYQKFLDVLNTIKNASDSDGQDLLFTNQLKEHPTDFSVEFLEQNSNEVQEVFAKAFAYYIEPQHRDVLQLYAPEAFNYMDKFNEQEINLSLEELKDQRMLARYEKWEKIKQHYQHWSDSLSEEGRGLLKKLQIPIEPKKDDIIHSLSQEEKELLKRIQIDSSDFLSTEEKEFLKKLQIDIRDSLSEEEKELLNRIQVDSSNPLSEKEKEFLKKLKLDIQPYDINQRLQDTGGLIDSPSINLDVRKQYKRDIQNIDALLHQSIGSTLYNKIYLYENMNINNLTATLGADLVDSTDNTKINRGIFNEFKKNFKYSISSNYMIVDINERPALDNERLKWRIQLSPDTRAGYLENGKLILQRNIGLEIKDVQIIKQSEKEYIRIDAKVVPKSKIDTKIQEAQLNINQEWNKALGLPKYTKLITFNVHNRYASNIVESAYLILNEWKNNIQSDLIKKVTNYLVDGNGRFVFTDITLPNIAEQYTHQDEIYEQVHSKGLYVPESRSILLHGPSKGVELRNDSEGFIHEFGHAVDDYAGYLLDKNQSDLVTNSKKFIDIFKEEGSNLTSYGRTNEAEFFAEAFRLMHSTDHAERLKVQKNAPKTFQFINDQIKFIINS
Large screens that a line does not name were inactive. Rule as the data show it, unless noted: active = inhibition above about 30%; inconclusive = no clear call, values can overlap the other calls; inactive = below that.

Cc1cc2ncn(/N=C/c3ccc([N+](=O)[O-])s3)c2cc1C	BoNT A protease 43.5
CCOC(=O)c1nc(C)n(-c2cc(Cl)ccc2Cl)n1	Autofluor counter 19905
C=CCn1c(SCCOc2ccc(OC)cc2)nnc1C(C)NC(=O)c1ccc(OC)cc1 (stereo not given)	none
CCCn1c(SCC(=O)c2c(N)n(C3CC3)c(=O)[nH]c2=O)nnc1-c1ccncc1	none (no result: BoNT F protease, BoNT A protease, Autofluor counter, 3CLpro inhibitor, Anthrax LF inh2)
CCn1c(SCC(=O)NNC(=O)c2ccccc2)nnc1-c1ccncc1	BoNT A protease inconclusive, Autofluor counter 22311
COc1cc2c(cc1OC)C(COc1ccc([N+](=O)[O-])cc1)N(C(C)=O)CC2 (stereo not given)	none
Cc1[nH]c2ccccc2c1/C=C(\C#N)S(=O)(=O)c1ccccc1	Autofluor counter 20697
CN1C(=O)c2ccccc2Cc2c(NCc3ccccc3)ncnc21	none (no result: 3CLpro inhibitor)
CCCCCCCCCS(=O)(=O)N/N=C/c1cccc([N+](=O)[O-])c1	Autofluor counter 19668
Cc1cc(/C=C2\Sc3ccccc3N2C)cc(C)[n+]1CC1CCCO1 (stereo not given)	BoNT A protease 42
Cc1ccc(C)c(NC(=S)NNC(=O)c2csc(C(C)C)c2)c1	Autofluor counter 22879
O=C(CSc1nc2ccccc2c(=O)n1CC1CCCO1)N1CCN(c2ccccc2)CC1 (stereo not given)	Autofluor counter 21377
Cc1ccccc1C(=O)Oc1ccc(Br)cc1C(=S)N1CCCC1	BoNT A protease inconclusive, Autofluor counter 22492
Cc1nnsc1C(=O)Nc1cccc(Cl)c1Cl	none
COc1ccccc1-n1ccnc(SCC(=O)NCCc2ccccc2)c1=O	none (no result: BoNT F protease, BoNT A protease, Autofluor counter, 3CLpro inhibitor, Anthrax LF inh2)
COC(=O)[C@]12C[C@H](CC(=O)N3CCCC3)C(=O)N(Cc3cccc4ccccc34)C1=C[C@H](COCc1ccccc1)O[C@@H]2C	none (no result: BoNT F protease, BoNT A protease, Autofluor counter, 3CLpro inhibitor, Anthrax LF inh2)
O=C(NCc1ccco1)C1CN(S(=O)(=O)c2ccccc2)CCN1S(=O)(=O)c1ccccc1 (stereo not given)	Autofluor counter 20955
COc1ccc(C(=O)O/N=C/c2c(C(F)(F)F)nn(C)c2SCc2ccccc2Cl)cc1	Autofluor counter 22636
Cc1ccc(NC(=O)c2ccc(NCCCN3CCOCC3)c([N+](=O)[O-])c2)cc1Cl	none
Cc1nnc(-c2cnn(C)c2N)n1Cc1ccccc1	none
COc1ccc(S(=O)(=O)Cc2ccc(C(=O)N3CCC4(CC3)OCCO4)o2)cc1	Autofluor counter 19527
CCc1cc2c(=O)c(-c3nc4ccccc4n3C)c(C)oc2cc1OC(C)=O	none
CCCCCc1c2c(cc(O)c1C(=O)O)OC(=O)c1cc(C(=O)CCCC)c(OC)cc1O2	none (no result: 3CLpro inhibitor)
COc1ccc(NC(=O)CSc2nc3sc(C)c(C)c3c(=O)n2Cc2ccco2)cc1	BoNT A protease inconclusive, Autofluor counter 21853 (no result: CCHF vOTU inh)
COc1ccc(C(C(=O)Nc2ccc3c(c2)OCCO3)n2c(=O)c(-c3ccco3)nc3ccccc32)cc1 (stereo not given)	none (no result: BoNT F protease, BoNT A protease, Autofluor counter, 3CLpro inhibitor, Anthrax LF inh2)
CC(=O)N1CCN(S(=O)(=O)c2ccc(C)cc2)C1C (stereo not given)	BoNT F protease inconclusive, BoNT A protease inconclusive, Autofluor counter inconclusive, Anthrax LF inh2 inconclusive (no result: 3CLpro inhibitor)
O=C(NCCCN1CCOCC1)c1ccc(CS(=O)(=O)c2ccc(Br)cc2)o1	none
CCc1cc(C(=O)COc2ccccc2F)c(O)cc1O	BoNT A protease inconclusive, Autofluor counter 18558
O=C(Cn1nc(-c2ccc(Cl)cc2)c2ccccc2c1=O)NCC1CCCO1 (stereo not given)	none
CC(=O)c1ccc(OCc2cc(C(=O)NC(C)CCn3cccn3)no2)cc1 (stereo not given)	none
N#CCCCn1c(-c2ccccc2)noc1=O	BoNT A protease inconclusive, Autofluor counter 23665
C(=C\CSc1nnnn1-c1ccccc1)/CSc1nnnn1-c1ccccc1	Autofluor counter 20060
CCN(CC)C(=O)c1cccc(-c2ccc(OC)cc2)c1	Autofluor counter 21818
COc1ccc(C(=O)CCC(C)(C)[N+](=O)[O-])cc1OC	none
COc1ccc(OC)c(C(=O)c2nc3c(n2O)CCCCC3)c1	Autofluor counter 23230
Cc1cc(C)n(C/C=C/Cn2nc(C)cc2C)n1	BoNT A protease inconclusive, Autofluor counter 20615
Cc1cccc(Cn2cc(CN3CC(N(C)CCCOC(=O)c4cc(C)cc(C)c4)CS3(=O)=O)nn2)c1 (stereo not given)	none (no result: BoNT F protease, BoNT A protease, Autofluor counter, 3CLpro inhibitor, Anthrax LF inh2)
CCN1CCN(C(=S)c2ccc(OCC(=O)N3CCOCC3)cc2)CC1	Autofluor counter 19327
O=C(NCC1CCCO1)c1ccc2c(=O)n(CC3CCCO3)c(SCC(=O)N3CCCC3)nc2c1 (stereo not given)	none

Screens: PubChem BioAssay, several laboratories
